Laboratory results reported in PubChem BioAssay (NCI).
Compounds without any hit were thinned out: in the full panel of roughly 83,000, 20% have a hit.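 Cell lines were cultured in 96-well plates, exposed to a single compound concentration, and assessed for percent growth 48 hours later.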 Values without a mark were called inactive. Active and inactive are the calls of the source. The calls were made as follows: active = growth percent below 10; inactive = the rest.

How the values were obtained:
Assay in all cases: NCI-60 one-dose screen, 48 h (100 = growth as untreated, 0 = no growth, -100 = all killed)
Details in all cases: 10 µM unless noted
NCI-H23 lung = system: NCI-H23 lung
NCI-H226 lung = system: NCI-H226 lung
NCI-H322M lung = system: NCI-H322M lung
HOP-62 NSCLC = system: HOP-62 NSCLC
NCI-H460 lung = system: NCI-H460 lung
HOP-92 NSCLC = system: HOP-92 NSCLC
NCI-H522 lung = system: NCI-H522 lung
A549/ATCC NSCLC = system: A549/ATCC NSCLC
786-0 renal = system: 786-0 renal
COLO 205 colon = system: COLO 205 colon
DU-145 prostate = system: DU-145 prostate
K-562 leukemia = system: K-562 leukemia
MALME-3M melanoma = system: MALME-3M melanoma
MDA-MB-231 breast = system: MDA-MB-231 breast
RXF 393 renal = system: RXF 393 renal
SF-268 CNS = system: SF-268 CNS
SF-295 CNS = system: SF-295 CNS
SF-539 CNS = system: SF-539 CNS
UACC-257 melanoma = system: UACC-257 melanoma
M14 melanoma = system: M14 melanoma

Structure (SMILES) | growth (NCI-H23 lung) | growth (NCI-H226 lung) | growth (NCI-H322M lung) | growth (HOP-62 NSCLC) | growth (NCI-H460 lung) | growth (HOP-92 NSCLC) | growth (NCI-H522 lung) | growth (A549/ATCC NSCLC) | growth (786-0 renal) | growth (COLO 205 colon) | growth (DU-145 prostate) | growth (K-562 leukemia) | growth (MALME-3M melanoma) | growth (MDA-MB-231 breast) | growth (RXF 393 renal) | growth (SF-268 CNS) | growth (SF-295 CNS) | growth (SF-539 CNS) | growth (UACC-257 melanoma) | growth (M14 melanoma)
COc1cc(-c2ccc[nH]2)[nH]c1/C=C1\N=C(C)C(CC(=O)OCC(C)(C)C)=C1C | -46.8% (active) | -55.5% (active) | -49.7% (active) | -70.9% (active) | -67.3% (active) | -51.3% (active) | -62.8% (active) | -69.1% (active) | -88.1% (active) | -61.9% (active) | -73.9% (active) | -42.9% (active) | -76.3% (active) | -57.2% (active) | -82.3% (active) | -70.8% (active) | -81.8% (active) | -69.3% (active) | -81.4% (active) | -86.3% (active)
COc1cc2ncnc(Nc3ccc(F)c(Cl)c3)c2cc1OCC(=O)N1CCOCC1 | 90.7% | 102% | 24.7% | 98.1% | 99.5% | 92.1% | 33% | 74.8% | 78.5% | 106% | 57.3% | 88.4% | 98.2% | 108% | 107% | 75.3% | 90.6% | 97.7% | 106% | 90.4%
N#Cc1ccccc1-c1ccc(CN2C(=O)S/C(=C\c3ccc(Br)cc3)C2=O)cc1 | 96.6% | 86.9% | 101% | 94.8% | 106% | 94.6% | 94.8% | 97.3% | 99.3% | 111% | 105% | 93.8% | 96.8% | 95.9% | 104% | 99.4% | 93.1% | 99.7% | 92.3% | 98.2%
CN(C)/C(N)=N/N=C(\c1ccccc1)c1ccccn1 | 95.7% | 97.3% | 83.1% | 110% | 101% | 87.2% | 95.5% | 107% | 99.9% | 106% | 97.7% | 96.7% | 93.3% | 88.1% | 98.5% | 92.6% | 106% | 103% | 112% | 93%
N#C/C(=C\c1ccc(-c2cccc(Cl)c2)o1)C(=O)Nc1ncc(Cc2ccc(Cl)cc2)s1 | 59.6% | 74% | 33.6% | 15.9% | 25% | 79.8% | 83.4% | 31.6% | 37.3% | 83.7% | 55.9% | 80.6% | 42.7% | 34.1% | 86.7% | 72% | 45.3% | 56.6% | 23.9% | 62.5%
O=C(Nc1ncc(Cc2ccccc2)s1)c1sc2ccccc2c1Cl | 40.8% | 65% | 43.4% | 25% | 8.39% (active) | 76.7% | -2.01% (active) | 26.6% | 43.2% | 16.8% | 17% | 12.1% | 51% | 55.5% | -5.07% (active) | 52.1% | 17.7% | -1.43% (active) | 54.6% | 11.1%
CSc1ccc(N2C(=N)C(=S)N(c3ccc(C)cc3)C2=O)cc1 | 98.3% | 96.3% | 99% | 86.2% | 102% | 90% | 80.5% | 87.6% | 91.5% | 98% | 104% | 82% | 94.4% | 101% | 113% | 90.7% | 96.1% | 92.8% | 99.7% | 86.1%
CC/C(=C(\c1ccc(Cl)cc1)c1ccc(OCCN2CCCCC2)cc1)c1ccc(O)cc1 | 47.6% | 78.6% | 70.1% | -9.16% (active) | -34.5% (active) | 49.9% | 58.1% | 32.5% | -54.9% (active) | -73.5% (active) | 39.7% | -28.4% (active) | -38.1% (active) | 26.5% | -6.93% (active) | 53% | 54.6% | 50% | -22.1% (active) | -55.5% (active)
CC(C)c1ccc2c(c1)CC[C@H]1[C@](C)(C(=O)OCC#CCN3CCCC3)CCC[C@]21C | 61.3% | 81.8% | 93.8% | 94.1% | 96.9% | 65.2% | 85.8% | 75% | 84.1% | 44.7% | 89.3% | 39.8% | 70.8% | 100% | 74% | 89.1% | 97.5% | 77.8% | 82.4% | 82.4%
CNCC[C@H](Oc1cccc2ccccc12)c1cccs1 | 80.6% | 96.7% | 98.2% | 128% | 104% | 52.5% | 81.4% | 96.4% | 82.9% | 102% | 115% | 54.7% | 113% | 7.37% (active) | 72.3% | 88.2% | 94.1% | 97.5% | 90.1% | 104%
O=S(=O)(Nc1cc(F)cc(F)c1)c1ccc(-c2cnc(C3CC3)o2)cc1 | 63.7% | 48.2% | 63.2% | 40.9% | 25.3% | 42.5% | 7.85% (active) | 46.7% | 35.5% | 40.1% | 70.4% | 9.67% (active) | 50.1% | 58.2% | 46.6% | 56.7% | 20.9% | 29.2% | 62.7% | 16.5%
COCCOC(C)C(/C=N/NC(N)=S)=N/NC(N)=S (stereo not given) | 49.8% | 72.2% | 89.8% | 72.4% | 85.8% | 101% | 94.5% | 78.3% | 99.3% | 90.6% | 102% | 37.6% | 94.3% | 68% | 97.2% | 83.4% | 76.2% | 91.9% | 34.5% | 65.5%
CC(=O)c1sc(-c2ccc(F)cc2)cc1O | 96.4% | 103% | 98.3% | 111% | 108% | 102% | 99.2% | 97.2% | 96.7% | 116% | 97.7% | 88.5% | 99% | 127% | 111% | 97.2% | 105% | 114% | 100% | 95.1%
Cc1ccc2c(c1)=C/C(=C\c1cc(-c3ccccc3)[nH]c1O)C(=O)N=2 | 56.7% | 69.5% | 82.2% | 52% | 25.6% | 58% | 27% | 46.2% | 41.6% | 33.1% | 61.6% | 13.7% | 54.5% | 50.6% | 34.5% | 47.4% | 32.8% | 8.94% (active) | 64.7% | 17.8%
O=C1/C(=C/c2ccc(Cl)cc2)CN(C(=O)C(Cl)Cl)C/C1=C\c1ccc(Cl)cc1 | -69.2% (active) | -24.4% (active) | -70.9% (active) | -61.5% (active) | -64.9% (active) | -59.9% (active) | -60.3% (active) | -21.2% (active) | -80.2% (active) | -68.5% (active) | -89.7% (active) | -3.91% (active) | -65% (active) | -23.9% (active) | -88.2% (active) | -74.9% (active) | -86.7% (active) | -96.3% (active) | -42.3% (active) | -68.7% (active)
